In PubChem BioAssay (NCATS):
Several values for one entry are separate records, joined by “and”; a condition that tells them apart may be missing. Identical values can stand only once. Inconclusive results are not listed. Activity calls are given as the source filed them. The call rests on the fitted dose curve.

Tested on: not listed separately
Test: qHTS assay for small molecule agonists of retinoid X receptor alpha signaling (AID 588544)
Conditions: HEK293T RXRa-UAS-bla, beta-lactamase reporter, 18 h; 530 nm emission

Structure (SMILES) | max response
Brc1ccccc1 | -12.9% and -10.7%
CCOP(=S)(OCC)SCSC(C)(C)C | 19.7% and -0.121%
C=C(C)C#N | 5.57% and -6.47%
CCSC(=O)Cl | -20.5%
Cc1cccc([N+](=O)[O-])c1 | 2.54% and -15.5%
Nc1c(Cl)c(Cl)nc(C(=O)O)c1Cl | 27.1%
CC(C)(C)OOC(C)(C)C | -0.936%
C=C(C)C(=O)OCC1CO1 (stereo not given) | -10.2%
Cc1ccc([N+](=O)[O-])cc1C | -11.5%
O=[N+]([O-])c1ccc(Cl)c(Cl)c1 | 1.86%
C=CC(=C)C | 8.28%
Cc1ccc2ccccc2c1 | -14.7%
Nc1ccccc1Cl | -4.32%
Clc1ccc2ccccc2c1 | -15.7%
[O-][Br+2]([O-])O | 8.99% and 2.4%
Clc1nc(Cl)nc(Nc2ccccc2Cl)n1 | -6.76%
OCC1CO1 (stereo not given) | -4.32%
C=CCOC(=O)c1ccccc1N | 1.54%
C=CC(N)=O | -5.65% and -3.81%
CC(C)(c1ccccc1)c1ccc(O)cc1 | -10.3% and -15.2%

Structure (SMILES) | max response
CCN(CC)c1ccccc1 | -1.24%
S=C=Nc1cccc2ccccc12 | 6.51%
N#CCCCl | 5.05% and -2.32%
O=NN(CCO)CCO | -8.04%
Cc1ccccc1N | 1.21% and 0.728%
C=CCOC(C)=O | -7.26%
CCCC(=O)Cl | -4.61%
NC(=S)Nc1ccccc1 | -11.1% and -12.4% and -6.79%
O=C(Cl)/C=C/C(=O)Cl | -9%
C=C(Cl)Cl | -17.1%
ClCBr | -17.3%
COc1ccc(C=O)cc1OC | 17.8% and -5.1%
C=CC(=O)OCC | -5.05%
c1nc[nH]n1 | -16.7%
c1ccc2c(c1)CCCC2 | -21.1%
CCCSC(=O)Cl | -2.47%
Clc1cccc(C(Cl)(Cl)Cl)n1 | -9.56% and 6.27%
O=NN(c1ccccc1)c1ccccc1 | -13.1% and -6.23%
C1CCC2CCCCC2C1 (stereo not given) | -13.4%
CC(O)CCl (stereo not given) | -11.9% and -9.91%

Molecular target: Retinoic acid receptor RXR-alpha (Homo sapiens) (UniProt P19793)
Sequence (P19793 whole entry, looked up): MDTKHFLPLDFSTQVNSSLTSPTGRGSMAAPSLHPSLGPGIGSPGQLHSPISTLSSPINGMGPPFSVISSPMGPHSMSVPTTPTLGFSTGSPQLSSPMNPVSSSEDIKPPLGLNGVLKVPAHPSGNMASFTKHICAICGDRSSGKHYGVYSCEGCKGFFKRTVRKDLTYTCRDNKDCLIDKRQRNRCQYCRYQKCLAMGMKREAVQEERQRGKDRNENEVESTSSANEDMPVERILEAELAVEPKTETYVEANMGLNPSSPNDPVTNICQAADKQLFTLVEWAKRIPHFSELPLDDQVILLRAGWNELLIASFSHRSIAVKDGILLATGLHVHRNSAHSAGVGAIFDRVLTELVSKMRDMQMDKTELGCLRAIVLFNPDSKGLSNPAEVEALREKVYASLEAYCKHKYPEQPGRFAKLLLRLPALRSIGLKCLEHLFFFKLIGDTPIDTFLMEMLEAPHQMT
Test: as above
Conditions: HEK293T RXRa-UAS-bla, beta-lactamase reporter, 18 h; series mostly up to 76.7 µM

Structure (SMILES) | Potency
Brc1ccccc1 | inactive
CCOP(=S)(OCC)SCSC(C)(C)C | inactive
C=C(C)C#N | inactive
CCSC(=O)Cl | inactive
Nc1c(Cl)c(Cl)nc(C(=O)O)c1Cl | inactive
CC(C)(C)OOC(C)(C)C | inactive
C=C(C)C(=O)OCC1CO1 (stereo not given) | inactive
O=[N+]([O-])c1ccc(Cl)c(Cl)c1 | inactive
Cc1ccc2ccccc2c1 | inactive
Nc1ccccc1Cl | inactive
[O-][Br+2]([O-])O | inactive
C=CCOC(=O)c1ccccc1N | inactive
CC(C)(c1ccccc1)c1ccc(O)cc1 | inactive
CCN(CC)c1ccccc1 | inactive
S=C=Nc1cccc2ccccc12 | inactive
N#CCCCl | inactive
O=NN(CCO)CCO | inactive
Cc1ccccc1N | inactive
NC(=S)Nc1ccccc1 | inactive
O=C(Cl)/C=C/C(=O)Cl | inactive
c1ccc2c(c1)CCCC2 | inactive
CCCSC(=O)Cl | inactive
Clc1cccc(C(Cl)(Cl)Cl)n1 | inactive
C1CCC2CCCCC2C1 (stereo not given) | inactive
CC(O)CCl (stereo not given) | inactive

Molecular target: Thyroid hormone receptor beta (Homo sapiens) (UniProt P10828)
Sequence (P10828 whole entry, looked up): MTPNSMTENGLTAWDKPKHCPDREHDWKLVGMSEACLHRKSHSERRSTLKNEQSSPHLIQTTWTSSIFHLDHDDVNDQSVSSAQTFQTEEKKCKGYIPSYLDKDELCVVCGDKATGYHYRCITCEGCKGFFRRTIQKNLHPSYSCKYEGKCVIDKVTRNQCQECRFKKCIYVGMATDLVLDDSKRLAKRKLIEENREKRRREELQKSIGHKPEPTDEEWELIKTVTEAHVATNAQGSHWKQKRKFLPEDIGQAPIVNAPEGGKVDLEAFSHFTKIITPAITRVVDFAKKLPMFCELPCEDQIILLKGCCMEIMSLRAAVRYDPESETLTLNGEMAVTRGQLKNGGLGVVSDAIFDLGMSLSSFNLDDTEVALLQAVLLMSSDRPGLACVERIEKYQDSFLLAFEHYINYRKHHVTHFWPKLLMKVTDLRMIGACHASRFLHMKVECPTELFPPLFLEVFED
Test: qHTS assay for small molecule agonists of thyroid hormone receptor beta signaling (AID 588545)
Conditions: TR-UAS-bla GripTite HEK 293, beta-lactamase ratio, agonist mode, 18 h, percent of T3 response, DMSO as zero; series mostly up to 76.7 µM
Summary of the method: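 HEK 293 TR-UAS-bla; agonist mode; 18 hrs, 37 C; CCF4, ex 405/em 460 and 530 nm; norm. T3 10 nM = 100%, DMSO = 0%; Hill fit → EC50, efficacy.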

Structure (SMILES) | outcome
Brc1ccccc1 | inactive
CCOP(=S)(OCC)SCSC(C)(C)C | inactive
C=C(C)C#N | inactive
CCSC(=O)Cl | inactive
Nc1c(Cl)c(Cl)nc(C(=O)O)c1Cl | inactive
CC(C)(C)OOC(C)(C)C | inactive
C=C(C)C(=O)OCC1CO1 (stereo not given) | inactive
Cc1ccc([N+](=O)[O-])cc1C | inactive
O=[N+]([O-])c1ccc(Cl)c(Cl)c1 | inactive
C=CC(=C)C | inactive
Cc1ccc2ccccc2c1 | inactive
Nc1ccccc1Cl | inactive
Clc1ccc2ccccc2c1 | inactive
[O-][Br+2]([O-])O | inactive
Clc1nc(Cl)nc(Nc2ccccc2Cl)n1 | inactive
OCC1CO1 (stereo not given) | inactive
C=CCOC(=O)c1ccccc1N | inactive
CC(C)(c1ccccc1)c1ccc(O)cc1 | inactive

Structure (SMILES) | outcome
CCN(CC)c1ccccc1 | inactive
S=C=Nc1cccc2ccccc12 | inactive
N#CCCCl | inactive
O=NN(CCO)CCO | inactive
Cc1ccccc1N | inactive
CCCC(=O)Cl | inactive
NC(=S)Nc1ccccc1 | inactive
O=C(Cl)/C=C/C(=O)Cl | inactive
C=C(Cl)Cl | inactive
ClCBr | inactive
COc1ccc(C=O)cc1OC | inactive
C=CC(=O)OCC | inactive
c1ccc2c(c1)CCCC2 | inactive
CCCSC(=O)Cl | inactive
Clc1cccc(C(Cl)(Cl)Cl)n1 | inactive
O=NN(c1ccccc1)c1ccccc1 | inactive
C1CCC2CCCCC2C1 (stereo not given) | inactive
CC(O)CCl (stereo not given) | inactive

Tested on: not listed separately
Test: qHTS assay for small molecule antagonists of retinoid X receptor alpha signaling (AID 588546);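 further: cells stimulated with 9-cis-retinoic acid as agonist; on the % scale 0 is the no-effect control and ±100 the full control effect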
Conditions: HEK293T RXRa-UAS-bla, beta-lactamase ratio, antagonist mode; measured here: W530 green channel, cytotoxicity proxy
Summary of the method: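 Beta-lactamase reporter inhibition, read as CCF4 fluorescence ratio (ex 405, em 460/530 nm) after 2 h at RT. HEK293T UAS-bla cells, 2500/well, were stimulated with 9-cis-RA at 500 or 100 nM final alongside test compound for 18 h at 37 C.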

Structure (SMILES) | max response
Brc1ccccc1 | -12.3% and -4.99%
CCOP(=S)(OCC)SCSC(C)(C)C | -10.4% and -6.52%
C=C(C)C#N | 2.43% and -11.4%
CCSC(=O)Cl | -5.71%
Cc1cccc([N+](=O)[O-])c1 | -5.54% and -8.46%
Nc1c(Cl)c(Cl)nc(C(=O)O)c1Cl | 15% and 5.55% and 11.1%
CC(C)(C)OOC(C)(C)C | -12.4%
C=C(C)C(=O)OCC1CO1 (stereo not given) | -2.75%
Cc1ccc([N+](=O)[O-])cc1C | -4.65% and -9.04%
O=[N+]([O-])c1ccc(Cl)c(Cl)c1 | -6.04%
C=CC(=C)C | -1.77%
Cc1ccc2ccccc2c1 | -12.4%
Nc1ccccc1Cl | -3.04%
[O-][Br+2]([O-])O | -4.01% and -4.2%
Clc1nc(Cl)nc(Nc2ccccc2Cl)n1 | 1.32%
OCC1CO1 (stereo not given) | 2.41% and -5.17%
C=CCOC(=O)c1ccccc1N | -12.2%
C=CC(N)=O | -10.1% and 0.0016% and -8.94%
CC(C)(c1ccccc1)c1ccc(O)cc1 | -11.5%
CCN(CC)c1ccccc1 | -5.5%

Structure (SMILES) | max response
S=C=Nc1cccc2ccccc12 | -0.704%
N#CCCCl | 2.8% and 0.773%
O=NN(CCO)CCO | -0.955%
Cc1ccccc1N | -2.57%
C=CCOC(C)=O | -2.08%
CCCC(=O)Cl | -5.53%
NC(=S)Nc1ccccc1 | -15.9% and -3.13% and -6.62%
O=C(Cl)/C=C/C(=O)Cl | -3.67%
C=C(Cl)Cl | -3.44%
ClCBr | -9.96%
COc1ccc(C=O)cc1OC | -5.56% and -4.77%
C=CC(=O)OCC | -8.36%
c1nc[nH]n1 | 6.06%
c1ccc2c(c1)CCCC2 | -8.06%
CCCSC(=O)Cl | -2.55%
Clc1cccc(C(Cl)(Cl)Cl)n1 | -2.2% and -16.3%
O=NN(c1ccccc1)c1ccccc1 | -5.84% and -1.3%
C1CCC2CCCCC2C1 (stereo not given) | -2.39%
CC(O)CCl (stereo not given) | -12.9% and -6.32%
